# Test results reported in PubChem BioAssay.
# Calls of active or inactive are those of the source.
# Tested on: not listed separately
# Assay: S6 kinase pathway phospho-S6 level changes – cell-based, A549, cytoblot, luminescence, serum-stimulated, primary screen (AID 1158);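 note: serum-stimulated A549 lung adenocarcinoma cells; signal is phosphorylated S6 detected by cytoblot immunostaining with HRP secondary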
# Details: 5 h, higher = more signal
row,Structure (SMILES),z-score
1,CO[C@@H]1C=CCC(=O)N[C@@H](C)C(=O)OC[C@@H](NS(=O)(=O)c2ccc(C)cc2)[C@H](C)C=CCC(=O)OC[C@H]1C,-0.327
2,O=C1[C@H]2[C@H]3[C@H](O)[C@H](O)CC(=NO[C@@H]4O[C@H](CO)[C@@H](O)[C@H](O)[C@H]4O)[C@@H]3CC[C@H]2C(=O)N1C1CCCCC1,0.322
3,CCOC(=O)[C@H](CC(C)C)NC(=O)CCC1CC(OC(=O)NCc2ccc3c(c2)OCO3)CC2(CCCC(COC(=O)NCCOc3ccccc3)O2)O1 (some centres undefined),0.128

# Target: NADPH oxidase 2 (Homo sapiens) (UniProt P04839)
# Assay: compounds shifting NOX2 Amplex Red fluorescence – cell-based, HEK293-NOX2, PMA-stimulated, NOX inhibitor project, primary screen (AID 1159); note: test concentration not given here
# Details: 45 min, higher = more signal, called active from +8 up or from −8 down
# Chain of NADPH oxidase 2 (Homo sapiens) (P04839 whole entry, looked up): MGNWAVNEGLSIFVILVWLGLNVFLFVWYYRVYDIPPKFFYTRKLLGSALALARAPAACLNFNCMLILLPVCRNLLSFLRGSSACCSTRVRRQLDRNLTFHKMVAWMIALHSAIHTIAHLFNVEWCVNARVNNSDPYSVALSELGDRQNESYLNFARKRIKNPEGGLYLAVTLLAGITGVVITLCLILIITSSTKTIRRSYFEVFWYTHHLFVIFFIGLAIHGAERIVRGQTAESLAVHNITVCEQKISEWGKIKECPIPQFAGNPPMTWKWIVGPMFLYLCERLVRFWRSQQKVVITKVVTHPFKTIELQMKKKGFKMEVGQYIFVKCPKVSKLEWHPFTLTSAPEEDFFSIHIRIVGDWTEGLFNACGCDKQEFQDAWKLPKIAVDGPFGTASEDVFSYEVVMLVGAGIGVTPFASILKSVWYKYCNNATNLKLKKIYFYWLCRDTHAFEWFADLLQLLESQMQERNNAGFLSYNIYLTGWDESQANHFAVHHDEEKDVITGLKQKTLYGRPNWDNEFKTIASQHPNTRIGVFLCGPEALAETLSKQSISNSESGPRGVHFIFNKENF
row,Structure (SMILES),z-score
1,Cc1cc(C)c(-c2cc([C@H](C)ON=C[C@@H](C)[C@H](OCc3ccccc3)C(C)C)on2)c(C)c1,-0.467 (inactive)
2,CC(CCN1CCCCc2nc(C)c(C)cc21)=NO[C@H](C)c1cn([C@@H]2COC[C@H]2O)nn1,-0.526 (inactive)
3,COC(=O)[C@H](C)NC(=O)CCC1CC(OC(=O)NCc2ccc3c(c2)OCO3)CC2(CCCC(COC(=O)NCc3ccccc3)O2)O1 (some centres undefined),0.154 (inactive)
4,CC(=O)OC[C@H]1O[C@H](C#CCC2CCCCC2)C=C[C@@H]1OC(C)=O,0.217 (inactive)
5,CN1CCc2nc(-c3ccccc3)c(-c3ccccc3)cc2C1,-0.512 (inactive)
6,CO[C@H]1COC(=O)CCC[C@H](C)[C@H](OC)COC(=O)CC=C[C@@H]1C,-0.0777 (inactive)
7,COCOc1ccc(Br)cc1C(=O)C=Cc1ccc2c(c1)OCO2,0.187 (inactive)
8,CCN1C(=O)[C@H]2[C@H]3[C@H](O)[C@H](O)CC(=NO[C@@H](C)c4cc(-c5c(C)cc(C)cc5C)no4)[C@@H]3CC[C@H]2C1=O,0.204 (inactive)
9,C[C@@H](c1ccccc1)N1C(=O)[C@H]2[C@H]3[C@H](O)[C@H](O)CC(=NNC(=O)OCc4ccccc4)[C@@H]3CC[C@H]2C1=O,-0.065 (inactive)
10,CO[C@H]1COC(=O)CCC[C@H](C)[C@@H](OC)COC(=O)CC=C[C@@H]1C,-0.123 (inactive)
11,CO[C@H]1COC(=O)CC=C[C@H](C)[C@H](OC)COC(=O)[C@@H](C)NC(=O)CC=C[C@@H]1C,-0.677 (inactive)
12,CC(CCN1CCCc2nc(C)c(C)cc21)=NOC[C@@H](C)[C@H](OCc1ccccc1)C(C)C,-2.43 (inactive)
13,COc1ccc(COC(=O)NN=C2C[C@@H](O)[C@@H](O)[C@@H]3[C@@H]4C(=O)N([C@@H](C)c5ccccc5)C(=O)[C@@H]4CC[C@H]23)cc1,0.947 (inactive)
14,C=C(C)C(=O)OC[C@H]1CN2[C@@H](CC[C@@H](C)[C@@H]2c2ccc(Br)cc2)C(=O)O1,-1.81 (inactive)
15,O=C1[C@H]2[C@H]3[C@H](O)[C@H](O)CC(=NOC[C@@H](O)COCc4ccco4)[C@@H]3CC[C@H]2C(=O)N1Cc1ccc2c(c1)OCO2,-2.68 (inactive)
16,O=C(NN=C1C[C@@H](O)[C@@H](O)[C@@H]2[C@@H]3C(=O)N(c4ccc(F)cc4F)C(=O)[C@@H]3CC[C@H]12)OCc1ccccc1,0.317 (inactive)
17,CC(=O)OC[C@H]1O[C@H](CC=NOC[C@@H](O)COCc2ccco2)C=C[C@@H]1OC(C)=O,-0.431 (inactive)
18,CCN1C(C)=C(C(=O)OC)[C@@H](c2ccccc2)N2C(=O)[C@](O)(C(=O)OC)CC(C(C)=O)=C12,0.188 (inactive)

row,Structure (SMILES),z-score
1,CC(C)CON=C1C[C@@H](O)[C@@H](O)[C@@H]2[C@@H]3C(=O)N([C@@H](C)c4ccccc4)C(=O)[C@@H]3CC[C@@H]12,-1.96 (inactive)
2,COC(=O)CC=C1c2ccccc2[C@H](OC)[C@H]1C,0.457 (inactive)
3,CC(=O)OC[C@H]1O[C@H](CC=NOC[C@@H](O)[C@H]2O[C@@H]3OC(C)(C)O[C@@H]3[C@H]2O)C=C[C@@H]1OC(C)=O,-0.462 (inactive)
4,C#CCCCON=C1C[C@@H](O)[C@@H](O)[C@@H]2[C@@H]3C(=O)N(C[C@@H]4CCCO4)C(=O)[C@@H]3CC[C@H]12,-0.635 (inactive)
5,CCN1C(=O)[C@H]2[C@H]3[C@H](O)[C@H](O)CC(=NNC(=O)OCc4ccccc4)[C@H]3CC[C@H]2C1=O,0.92 (inactive)
6,C[C@@H]1CC[C@H]2C(=O)OC(Cc3ccccc3)CN2[C@H]1c1ccc(Br)cc1 (some centres undefined),0.379 (inactive)
7,CC(C)=NOC(C)CN1CCCCc2nc(C)c(C)cc21 (centres undefined),-0.0962 (inactive)
8,COC(=O)[C@@H]1CC[C@H](C)[C@@H](c2ccc(C)cc2)N1C(=O)c1ccc(C=NOC[C@@H](O)[C@H]2O[C@@H]3OC(C)(C)O[C@@H]3[C@H]2O)cc1,0.659 (inactive)
9,CCOC(=O)[C@H](Cc1ccccc1)NC(=O)CCC1CC(OC(=O)NCc2cccc3ccccc23)CC2(CCCC(COC(=O)NCCc3ccccc3OC)O2)O1 (some centres undefined),0.884 (inactive)
10,CON=C[C@@H](OC)[C@H](C)C=CCC(=O)OC,0.592 (inactive)
11,O=C(NCCC[N+]1=CC=NC1c1ccccc1)N1CCCc2nc(-c3ccc(Br)cc3)ccc21 (centres undefined),0.528 (inactive)
12,COc1cccc([C@H](O)Cn2cc(-c3ccc(CON=C(C)C)cc3)nn2)c1,0.0342 (inactive)
13,C=CC[C@@H]1C=C[C@H](Oc2ccc(C)cc2)[C@@H](COC(=O)NCc2cccc3ccccc23)O1,0.839 (inactive)
14,COC(=O)[C@H](C)NC(=O)CCC1CC(OC(=O)NCCc2ccc(F)cc2)CC2(CCCC(COC(=O)NCCOc3ccccc3)O2)O1 (some centres undefined),0.749 (inactive)
15,CO[C@@H](C(C)C)[C@@H](C)C1OC(=O)CC1O (some centres undefined),1.29 (inactive)
16,CO[C@@H]1C=CCC(=O)N[C@@H](C)C(=O)OC[C@@H](NS(=O)(=O)c2ccc(C)cc2)[C@H](C)C=CCC(=O)OC[C@H]1C,-9.51 (active)
17,O=C1[C@H]2[C@H]3[C@H](O)[C@H](O)CC(=NO[C@@H]4O[C@H](CO)[C@@H](O)[C@H](O)[C@H]4O)[C@@H]3CC[C@H]2C(=O)N1C1CCCCC1,-0.336 (inactive)
18,CCOC(=O)[C@H](CC(C)C)NC(=O)CCC1CC(OC(=O)NCc2ccc3c(c2)OCO3)CC2(CCCC(COC(=O)NCCOc3ccccc3)O2)O1 (some centres undefined),1.02 (inactive)
